High-throughput results deposited in PubChem BioAssay by The Scripps Research Institute Molecular Screening Center.
A selection: hits, their analogues and other compounds. The true share with any hit is near 5.7%.
DAX1 inh-1: inhibitors of human orphan nuclear receptor DAX1 (NR0B1) | HEK293 Gal4-DAX1 luciferase reporter, luminescence | 0.99% of 340,000 active | inhibition, % at 6.75 µM | P51843;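 active = inhibition above the mean over all tested compounds plus 3 SD, cut at about 4.2% in these data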;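 also: inhibition shows as a rise in luminescence from relieved DAX1 repression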
ssDAF12 agonist: activators of S. stercoralis DAF-12 nuclear receptor | HEK293 ssDAF-12/GRIP1 lit1-tk-luc reporter, luminescence; % of 3 µM dafachronic acid response | activation, % at 6.8 µM | 1% of 370,000 active | AID 652126;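 active = activation above the mean over all tested compounds plus 3 SD, cut at about 0.9% in these data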
DAX1 inh-2: inhibitors of DAX1 repression of SF-1 activated StAR promoter. HEK293T StAR-luciferase reporter, SF-1/DAX-1 repression relief. inhibition, % at 6.8 µM. 1.1% of 370,000 active;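 active = inhibition above the mean over all tested compounds plus 3 SD, cut at about 3.6% in these data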;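 also: higher inhibition means more luminescence from relief of DAX-1 repression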
hcDAF12 agonist: H. contortus DAF-12 activation, primary screen. 1.4% of 370,000 active. activation, % at 6.8 µM. HEK293 hcDAF-12 lit1-tk-luc reporter, luminescence; 0% DMSO, 100% Δ7-dafachronic acid. AID 652067;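 active = activation above the mean of all tested compounds plus 3 SD, cut at about 5.5% in these data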
AHR activator: human AHR activation; P35869; AHR-responsive luciferase reporter cells, luminescence; activation, % at 5 µM; 2.5% of 320,000 active; in the data active = activation above about 47%
hgDAF12 agonist: hgDAF-12 agonism, primary luciferase screen; HEK293 GAL4-hgDAF12 UAS-luciferase reporter, agonist luminescence; normalized to butyrate control; activation, % at 6.8 µM; 1.8% of 370,000 active; AID 687014;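 active = activation above a cutoff set at the mean of all screened compounds plus 3 SD, cut at about 10% in these data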
AHR act confirm: human AHR activation, confirmation; 87% of 2,300 active; activation, % at 9 µM; AID 2845; shares compounds with AHR activator; human cells, AHR-responsive luciferase reporter, luminescence; in the data active = activation above about 49%;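 also: HepG2 hepatoma cells carrying a DRE-driven firefly luciferase reporter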
PXR counter: counter-screen for AHR activators: human PXR activators | shares compounds with AHR activator | cell-based PXR reporter, luciferase luminescence | activation, % at 11.6 µM | 88% of 2,300 active | AID 434939; in the data active = activation above about 11%;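 also: human hepatoma DPX-2 cells expressing full-length human PXR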
A number is an active result; – = inactive; · = no result given.

SMILES	DAX1 inh-1	ssDAF12 agonist	DAX1 inh-2	hcDAF12 agonist	AHR activator	hgDAF12 agonist	AHR act confirm	PXR counter
Cc1ccccc1OCc1nc2ccccc2c(=O)n1/N=C/c1c[nH]c2ccccc12	–	–	–	–	85	–	–	89
O=C(NCCc1ccccn1)c1c(-c2ccsc2)sc2ccccc12	–	–	–	–	128.0	–	92.2	160.9
CC(=O)Nc1ccc(NC(=O)CN2C(=O)COc3ccc(S(=O)(=O)N4CCOCC4)cc32)cc1	–	–	–	–	–	–	·	·
CSc1nsc(SCC(=O)Nc2ccc(C(=O)O)cc2)n1	–	–	–	–	–	–	·	·
CCCCNC(=S)N(C)/N=C/c1ccc2c(c1)OCO2	–	–	–	–	159	–	68	26
CNc1nc(-c2ccccc2)c2sccc2n1	·	–	–	–	·	–	·	·
Cn1c(=O)c(C(=O)NCc2ccccc2)c(O)c2ccccc21	–	–	–	–	–	–	·	·
Cc1cccc(-c2sc(Nc3ccccc3)n[n+]2-c2ccccc2)c1	–	–	–	–	108	–	50	132
Cc1ccc([N+](=O)[O-])cc1NC(=O)c1ccc2c(c1)OCO2	–	–	–	–	115	–	100	25
Cc1nc(N2CCN(c3ccccc3)CC2)nc2c1C(=O)CC(C)C2 (stereo not drawn)	–	–	–	–	92	–	62	13
Cc1cc(NCCCN2CCOCC2)n2ncc(-c3ccc(Cl)cc3)c2n1	–	–	–	–	–	–	·	·
CC1CCCCN1CCNC(=O)c1cc2c(-c3ccccc3F)nn(C)c2s1 (stereo not drawn)	–	–	–	–	–	–	·	·
COc1ccc(OC)c2c1C(=O)C(Cl)=C(Cl)C2=O	–	–	–	–	137	–	–	–
CCOC(=O)C1(Cc2ccc(OC)cc2)CCN(C(=O)c2cc3ccccc3[nH]2)CC1	–	0.9	–	–	104.7	–	89.4	40.3
O=C(Nc1cccc2nsnc12)c1ccc2c(c1)OCO2	–	–	–	–	118	–	127	30
C/C(=N\NC(=O)Cc1ccccc1)c1ccc(Cl)s1	–	–	–	–	–	–	·	·
O=C(CS(=O)(=O)Cc1ccccc1)Nc1nc2c(s1)CCCC2	–	–	–	–	–	–	·	·
Clc1ccccc1Cn1nnc(-c2cccs2)n1	–	–	–	–	117	–	150	37
COc1ccc(Nc2nc3cc(C)ccc3cc2C#N)cc1	–	–	–	–	108	–	94	15
C/C(=N\NC(=S)Nc1cccc(C)c1)c1ccccc1	–	–	–	–	84.4	–	110.9	41.9
CCOc1nc(-c2ccccc2)ccc1-c1noc(-c2cccs2)n1	–	–	–	–	–	–	·	·
COc1ccc(NC(=O)c2ccc(Cl)nc2)cc1S(=O)(=O)N1CCOCC1	–	–	–	–	92	–	102	21
N/C(=N\OC(=O)COc1ccc2ccccc2c1Br)c1ccccn1	–	–	–	–	–	–	·	·
c1ccc2c(c1)CCN(c1nc3ccccc3n3cnnc13)C2	–	–	–	–	86	–	66	19
O=C(/C=C/c1ccc(F)cc1)N1CCc2ccccc2C1	–	–	3.8	–	100	–	136	60
O=C(Nc1cccc(S(=O)(=O)N2CCCCCC2)c1)c1ccc2c(c1)OCO2	–	–	–	–	81.6	–	61.9	163.9
CCC(=O)Nc1ccccc1-c1nc2ccccc2[nH]c1=O	–	–	–	–	·	–	·	·
CCN1CCn2c3c(c4cc(C)ccc42)CCCC31 (stereo not drawn)	–	–	–	–	81	–	105	11
Cc1ccc(Nc2nc(NCCO)nc3c2cnn3C)cc1Cl	–	–	–	–	80.5	–	120.0	15.7
Cc1ccc(-n2sc3ccccc3c2=O)cc1	–	–	–	–	80	–	74	30
